The values below come from PubChem BioAssay (Tox21).

Results filed as inconclusive are left out. Unmarked numbers belong to inactive results. The source made the active and inactive calls. The call rests on the fitted dose curve; in most records, active means well fitted cell-killing curve with a large enough effect in the repeat runs; inconclusive means weak or mixed curves, or effect the other way; inactive means flat fitted curve, though single readings scatter. Non-standard residues stand in square brackets, D forms with d. Residues, ends and D or L forms follow the SMILES beside them. *: point of attachment. Sta = CC(C)C[C@H](N)[C@@H](O)CC(=O)O; Isovaleryl = CC(C)CC(=O)*
On the % scale 0 is the no-effect control and ±100 the full control effect.

This assay is described as follows: qHTS RealTime-Glo MT Cell Viability Assay in HEK293 cells - 16 hour (AID 1224872). Further: top concentration of the series differs between compounds; nearly all actives have a fitted effect of over 50% in size. Particulars: RealTime-Glo luminescence; series mostly up to 76.8 µM. The text has this: National Center for Advancing Translational Sciences [NCATS]
NIH Chemical Genomics Center [NCGC]
U.S. Environmental Protection Agency [EPA]
National Institutes of Environmental Health Sciences [NIEHS]
National Toxicology Program [NTP]
U.S. Food and Drug Administration [FDA]
Measure of cell viability is critical in the cell-base assay. Analysis of cell viability is necessary for the characterization of cell responses to cytotoxic drugs and environmental stress. A RealTime-Glo MT Cell Viability Assay to monitor cell viability in real time of continues cell culture during 40 hours of compound treatment was used to screen Tox21 10K library compounds in Hek293 cells. The RealTime-Glo MT Cell Viability Assay is a nonlytic, homogeneous, bioluminescent method to measure cell viability in real time using a simple, plate-based method. The assay involves adding NanoLuc luciferase and a cell-permeant prosubstrate to cells in culture. Viable cells reduce the proprietary prosubstrate to generate a substrate for NanoLuc luciferase. This substrate diffuses from cells into the surrounding culture medium, where it is rapidly used by the NanoLuc Enzyme to produce a luminescent signal. The signal correlates with the number of viable cells, making the assay well suited for cytotoxicity studies.
Tox21 Assay Protocol Summary:
The mixture of Hek293 cell suspension and reagents were dispensed at 600cells/6 ul/well in 1536-well tissue culture treated black solid bottom plates using a Multidrop dispenser. After the assay plates were incubated at a 37 C/5% CO2 incubator for 5 hours, 23 nL of compounds dissolved in DMSO, positive and negative controls was transferred to the assay plate by a pintool work station. The plates were incubated at 37 C for 40 hours. The luminescence intensity were measured at 0h, 8h, 16h, 24h, 32h and 40h time points using ViewLux plate reader during compound treatment.
In general terms: In qHTS, concentration-response curves come from the screen itself.
As to `CCN(CC)CC`, the compound was classed as inactive.
Take `Nc1cc(S(=O)(=O)O)ccc1O`: the compound was classed as inactive.
Regarding `C[n+]1ccccc1/C=N/O`, the compound was called inactive.
The same measure, in the same setting: to `CCO/C=C1\N=C(c2ccccc2)OC1=O` belongs “inactive”.
In the case of `CC1=C(O)C(=O)CO1`, the result was inactive.
`C[Si](C)(C)O[Si](O)(O)O`: the compound was classed as inactive.
For `O=c1c(O)c(O)c1=O`, the outcome was inactive.
Turning to `NNC(=O)CCCCC(=O)NN`, the compound was classed as inactive.
Take `Cc1nc2ccc(Cl)cc2[nH]1`: the call was inactive.
For `COC(=O)c1cc(Cl)c(NC(C)=O)cc1OC`, the compound was called inactive.
As to `COc1cc(C(=O)NC2CCCNC2)cc(OC)c1OC` (stereo not given), the result was inactive.
Same read-out and setting: to `N=C(N)S(=O)O` belongs “inactive”; to `Cc1ccc2cccnc2c1`, “inactive”; to `CCc1ncc(C)[nH]1`, “inactive”.
As for `C=C(C)C(=O)OCCCC`, the outcome was inactive.
As for `Cc1ccccc1C#N`, the compound was classed as inactive.
In the case of `CO/N=C(\C(=O)O)c1csc(NC(=O)CCl)n1`, the call was inactive.
Consider `CCCCCCCCCCCCCC(=O)OCC`, for which the call was inactive.
With `CC(C)CC(=O)N[C@H](C(=O)N[C@H](C(=O)N[C@@H](CC(C)C)[C@@H](O)CC(=O)N[C@@H](C)C(=O)N[C@@H](CC(C)C)[C@@H](O)CC(=O)O)C(C)C)C(C)C` (Isovaleryl-VV[Sta]A[Sta]-OH), the compound was classed as inactive.
In the case of `CC(C)OCCO`, the result was inactive.
Turning to `C=CCON/C(CCC)=C1\C(=O)CC(C)(C)C(C(=O)OC)=C1O`, the call was inactive.
With `CC[N+](C)(CC)CC`, the compound was classed as inactive.
Same read-out and setting: to `CCN1CCN(C(=O)N[C@@H](C(=O)N[C@@H]2C(=O)N3[C@@H]2SC(C)(C)[C@H]3C(=O)O)c2ccccc2)C(=O)C1=O` belongs “inactive”; to `COc1cc(NS(=O)(=O)c2ccc(N)cc2)ncn1`, “inactive”.
On to `CCCCCCCCS(=O)(=O)O`, for which the compound was classed as inactive.
Same read-out and setting: in the case of `Cc1cc(C)c(N)c(Cl)c1` it was “inactive”; in that of `CCCCc1ccc(Cl)cc1`, “inactive”.
Take `C[C@@H]1CC[C@@]2(OC1)O[C@H]1C[C@H]3[C@@H]4CC[C@H]5C[C@@H](O)CC[C@]5(C)[C@H]4CC(=O)[C@]3(C)[C@H]1[C@@H]2C`: the activity change, negative = cytotoxicity is -0.344% [at 6.97 µM].
With `CCN1CCN(C(=O)N[C@@H](C(=O)N[C@@H]2C(=O)N3C(C(=O)O)=C(CSc4nnnn4C)CS[C@H]23)c2ccc(O)cc2)C(=O)C1=O`, the call was inactive.
For the compound `C=CC(=O)OCC[N+](C)(C)C`, the call was inactive.
Consider `BrCCOc1ccccc1`, for which the result was inactive.
As for `CC(C)C(C)C`, the result was inactive.
Consider `CCCCCCCCCCCCCCCC/C=C/C1CC(=O)OC1=O` (stereo not given), for which the compound was classed as inactive.
As to `CC(C)(O)CCCC1=CCC(C=O)CC1` (stereo not given), the result was inactive.
As to `NNC(=O)OCc1ccccc1`, the compound was classed as inactive.
For the compound `CC/C=C/CCCCCCCCCCOC(C)=O`, the compound was classed as inactive.
The same measure, in the same setting: to `Cc1ccc(Br)cc1` belongs “inactive”.
As for `CCO[Si](CC(C)C)(OCC)OCC`, the compound was classed as inactive.
As to `CN(C)CCc1c[nH]c2ccc(C[C@H]3COC(=O)N3)cc12`, the compound was called inactive.
For `C=CC(=O)CC`, the compound was called inactive.
